The nature of assay [1]: qHTS profiling for inhibitors of Plasmodium falciparum proliferation (AID 504749). Also: nearly all actives have a fitted effect of over 60% in size.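 As to activity, negative = inhibition: 0% = DMSO vehicle and full inhibition = artemisinin control.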 The note with it: P. falciparum in erythrocytes, SYBR Green DNA, 72 h. Summed up:
(§1)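 Parasite proliferation within erythrocytes, 72 h exposure. Endpoint: SYBR Green I fluorescence after overnight lysis at room temperature. Controls: 0.29 uM artemisinin, DMSO.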
Background: Quantitative high-throughput screening tests each substance at several concentrations.

The test system of another assay is 3D7. The description is as above. The note with it: P. falciparum in erythrocytes, SYBR Green DNA, 72 h; series mostly up to 28.7 µM. Put shortly:
as §1

A further assay relates to AA1029. The assay is described as above. The note with it: P. falciparum in erythrocytes, SYBR Green DNA, 72 h; series mostly up to 28.7 µM. Put shortly:
as §1

In a further assay the test system is AS120. The assay is described as above. The note with it: P. falciparum in erythrocytes, SYBR Green DNA, 72 h; series mostly up to 28.7 µM. Summed up:
as §1

In a further assay the test system is ATS189. The description is as above. The note with it: P. falciparum in erythrocytes, SYBR Green DNA, 72 h; series mostly up to 28.7 µM. Summed up:
as §1

The subject of another assay is ATS95. The description is as above. Particulars: P. falciparum in erythrocytes, SYBR Green DNA, 72 h; series mostly up to 28.7 µM. Summed up:
as §1

A further assay deals with C2A. The description is as above. The note with it: P. falciparum in erythrocytes, SYBR Green DNA, 72 h; series mostly up to 28.7 µM. Summed up:
as §1

The next assay relates to CP185. The description is as above. Particulars: P. falciparum in erythrocytes, SYBR Green DNA, 72 h; series mostly up to 28.7 µM. Summed up: as §1
In the next assay the test system is CP191. Described as above. The note with it: P. falciparum in erythrocytes, SYBR Green DNA, 72 h; series mostly up to 28.7 µM. Summed up:
as §1

The subject of the next assay is 7G8. Described as above. The note with it: P. falciparum in erythrocytes, SYBR Green DNA, 72 h; series mostly up to 28.7 µM. Put shortly: as §1
The mark [2] stands for this setting: at 28.7 µM (top of the series), parasite line A.
Setting [3] is: at 28.7 µM (top of the series), parasite line B.

Inconclusive results are not listed. Values without a mark were called inactive. Active and inactive are the calls of the source. Calls follow the shape of the dose curve; as a rule, active = well fitted inhibition curve with a large enough effect; inconclusive = small, poorly fitted or top-dose-only effect; inactive = flat fitted curve, though single readings scatter.
Potency is read from the fitted curve at half-maximal effect.

On to `Cn1c(=O)c2c(ncn2C)n(C)c1=O`, for which the activity, negative = inhibition in assay [1] (setting [2]) is 6.06%; in assay [1] (setting [3]) it was 8.5%. Moreover, the Potency entry in the assay with 3D7, in the assay on AA1029, in the assay with AS120, in the assay with ATS189, in the assay on ATS95 and in the assay with C2A was “inactive” each time. Further, the Potency result in the assay with CP185 and in the assay with CP191 was “inactive” each time.

For the compound `CCOC(=O)c1ncn2c1CN(C)C(=O)c1cc(F)ccc1-2`, the activity, negative = inhibition in assay [1] (setting [2]) was 8.32%; in [1] (setting [3]), 17%. In addition, the Potency entry with 3D7, in the assay on AA1029, in the assay with AS120, with ATS189, in the assay with ATS95 and with C2A was “inactive” each time. Further, the Potency result with CP185 and in the assay on CP191 was “inactive” throughout.

For the compound `Nc1c2c(nc3ccccc13)CCCC2`, the Potency result in the assay with C2A is “inactive”.

For `CN1CCC(=C2c3ccccc3C=Cc3ccccc32)CC1`, the activity, negative = inhibition in [1] (setting [2]) was 13.5%; in [1] (setting [3]), 3.94%. The Potency result with 3D7, in the assay with AA1029, with ATS189, in the assay on ATS95, in the assay on C2A and in the assay with CP185 was “inactive” each time. Also, the Potency result with CP191 is “inactive”.

Turning to `Cn1ccc2cc3c(cc21)CCN3C(=O)Nc1cccnc1`, in the assay on 7G8, the Potency is 8.91 µM (active).

With `NC12CC3CC(CC(C3)C1)C2`, the activity, negative = inhibition is 8.47% in assay [1] (setting [2]) and 14.2% in assay [1] (setting [3]). The Potency entry in the assay on 3D7, with AA1029, in the assay on AS120, in the assay with ATS189, in the assay with ATS95 and with C2A was “inactive” each time. In addition, the Potency result with CP185 and in the assay on CP191 was “inactive” each time.

`CC(C)C(=O)Nc1ccc([N+](=O)[O-])c(C(F)(F)F)c1`: the values for the activity, negative = inhibition in assay [1] (setting [2]) and in [1] (setting [3]) were 5.81% and 10.3%, respectively. The Potency entry in the assay on 3D7, in the assay on AA1029, in the assay on AS120, with ATS189, in the assay with ATS95 and in the assay on C2A was “inactive” throughout. In addition, the Potency result in the assay on CP185 and in the assay with CP191 was “inactive” in each case.

As for `Clc1ccc2c(c1)C(N1CCNCC1)=Nc1ccccc1O2`, the activity, negative = inhibition in [1] (setting [2]) was -18.9%. Also, the Potency entry with 3D7, in the assay with C2A and in the assay on CP185 was “inactive” in each case.

For the compound `CN(C)CCCN1c2ccccc2CCc2ccc(Cl)cc21`, the activity, negative = inhibition in assay [1] (setting [2]) was -15.4%; in assay [1] (setting [3]), -29.1%. Besides, the Potency entry in the assay on 3D7, with C2A and with CP185 was “inactive” throughout. Also, the Potency in the assay with 7G8 is 5.01 µM (active).

Consider `COc1ccccc1OCCNCC(O)COc1cccc2[nH]c3ccccc3c12` (centres undefined), for which the Potency in the assay with 7G8 was 8.91 µM (active); with AA1029, 8.91 µM (active); in the assay with AS120 it was 3.98 µM (active); in the assay with ATS95, 12.6 µM (active); with C2A, 10 µM (active).

As for `CC(C)NCC(O)c1ccc(O)c(O)c1` (centres undefined), the results for the activity, negative = inhibition in assay [1] (setting [2]) and in assay [1] (setting [3]) were -3.62% and -0.405%, respectively. In addition, the Potency entry with 3D7, with AA1029, in the assay with AS120, in the assay on ATS189, with ATS95 and in the assay with C2A was “inactive” throughout. Besides, the Potency result in the assay on CP185 and in the assay on CP191 was “inactive” each time.

With `Clc1ccccc1C(c1ccccc1)(c1ccccc1)n1ccnc1`, the Potency in assay [1] (parasite line A) was 0.631 µM (active); in [1] (parasite line B), 0.708 µM (active); in the assay with AA1029, 0.891 µM (active); in the assay on AS120 it was 0.178 µM (active); in the assay on ATS189, 0.708 µM (active); in the assay with ATS95 it was 1 µM (active). Moreover, the Potency with C2A was 1.78 µM (active); in the assay with CP185 it was 1.78 µM (active); with CP191, 0.794 µM (active).

As for `CC[C@@]1(O)C(=O)OCc2c1cc1n(c2=O)Cc2cc3c(CN(C)C)c(O)ccc3nc2-1`, the Potency in assay [1] (parasite line A) is 3.55 µM (active); in assay [1] (parasite line B) it was 7.08 µM (active); in the assay on 3D7, 5.62 µM (active); in the assay with AA1029 it was 7.08 µM (active); in the assay on AS120, 3.55 µM (active); in the assay with ATS95, 3.16 µM (active). In addition, the Potency with C2A and in the assay with CP191 was 8.91 µM (active) each time.

As to `CN(C)CCC=C1c2ccccc2C=Cc2ccccc21`, the activity, negative = inhibition in assay [1] (setting [2]) is -3.11%; in assay [1] (setting [3]), -19.2%. Besides, the Potency result with 3D7, in the assay with ATS189, with C2A and in the assay on CP185 was “inactive” in each case. Also, the Potency in the assay with 7G8 was 7.94 µM (active).

`CC(COc1ccccc1)N(CCCl)Cc1ccccc1` (centres undefined): the activity, negative = inhibition in assay [1] (setting [2]) was 7.32%; in [1] (setting [3]), 2.35%. In addition, the Potency result in the assay with 3D7, in the assay on C2A, in the assay with CP185 and in the assay with CP191 was “inactive” each time. In addition, the Potency with 7G8 is 12.6 µM (active).

`COC(=O)Nc1nc2ccc(C(=O)c3cccs3)cc2[nH]1`: the values for the activity, negative = inhibition in [1] (setting [2]) and in [1] (setting [3]) were -6.79% and 11.2%, respectively. The Potency result in the assay with 3D7, in the assay with 7G8, with AA1029, in the assay on AS120, in the assay with ATS189 and with ATS95 was “inactive” each time. Besides, the Potency entry with CP185 and in the assay with CP191 was “inactive” in each case.

With `CN(C)C(=N)N=C(N)N`, the activity, negative = inhibition in assay [1] (at 12.8 µM (top of the series), parasite line A) is 11.7%; in assay [1] (at 12.8 µM (top of the series), parasite line B), 23.8%. Further, the Potency result in the assay on 3D7, with 7G8, in the assay with AA1029, with ATS189, in the assay with ATS95 and in the assay on C2A was “inactive” throughout. The Potency result in the assay on CP185 and in the assay with CP191 was “inactive” each time.

As to `CN1CCC(=C2c3ccccc3CC(=O)c3sccc32)CC1`, the figures for the Potency (in assay [1] (parasite line A); with 7G8; with ATS95) were 5.01 µM (active), 11.2 µM (active) and 11.2 µM (active), respectively.

Consider `CC(CCc1ccc(O)cc1)NCCc1ccc(O)c(O)c1` (centres undefined), for which the activity, negative = inhibition in assay [1] (setting [2]) was 7.14%; in assay [1] (setting [3]), -3.6%. Further, the Potency result with 3D7, in the assay on AA1029, in the assay on AS120, in the assay on ATS189, in the assay with ATS95 and with C2A was “inactive” in each case. For the same compound, the Potency entry with CP185 and in the assay on CP191 was “inactive” throughout.

Turning to `CC12CC3CC(C)(C1)CC(N)(C3)C2`, the activity, negative = inhibition was 13.9% in assay [1] (setting [2]) and 1.67% in [1] (setting [3]). Moreover, the Potency entry with 3D7, in the assay on AS120, in the assay on ATS189, in the assay on C2A, with CP185 and in the assay on CP191 was “inactive” each time. Further, the Potency in the assay with 7G8 was 8.91 µM (active); in the assay on AA1029 it was 10 µM (active).

Regarding `CN(C)CCOC(c1ccccc1)c1ccccc1`, the activity, negative = inhibition in [1] (setting [2]) was 13.6%; in [1] (setting [3]) it was 11.2%. The Potency entry in the assay on 3D7 and in the assay with CP191 was “inactive” throughout. For the same compound, in the assay with 7G8, the Potency was 11.2 µM (active).

As to `O=C(Nc1ccc([N+](=O)[O-])cc1Cl)c1cc(Cl)ccc1O`, the Potency in the assay on 3D7 is 1.78 µM (active); in the assay with 7G8 it was 0.891 µM (active); in the assay with AS120, 0.794 µM (active); with CP191, 0.891 µM (active). Further, the Potency result in the assay on C2A and in the assay on CP185 was “inactive” each time.

As for `CC(C)(Oc1ccc(C2CC2(Cl)Cl)cc1)C(=O)O` (centres undefined), the activity, negative = inhibition in assay [1] (setting [2]) is -6.79%; in assay [1] (setting [3]), 2.45%. Also, the Potency entry in the assay on 3D7, with AA1029, in the assay on AS120, in the assay on ATS189, with ATS95 and in the assay with C2A was “inactive” throughout. Moreover, the Potency result with CP185 and in the assay with CP191 was “inactive” each time.

For the compound `Clc1ccc(C(c2ccccc2Cl)C(Cl)Cl)cc1` (centres undefined), the results for the activity, negative = inhibition in [1] (setting [2]) and in assay [1] (setting [3]) were -12.9% and -9.4%, respectively. The Potency result in the assay with AA1029, in the assay with AS120, in the assay on ATS189, in the assay with ATS95, in the assay on C2A and in the assay on CP185 was “inactive” each time.

Values taken from PubChem BioAssay (NCATS).
